The list is not random: actives were taken first. Their share in the collection is about 1.7%.
HTR5A inv ag: HTR5A inverse agonists in luminescence cell assay, primary screen, counter-screen for OPRM1-OPRD1 heterodimer inverse agonist project, full-deck HTS | 5-hydroxytryptamine receptor 5A (Homo sapiens), P47898 | actives 0.083% (n = 340,000) | HTR5A cell line, inverse agonism | inhibition, % at 9.3 µM | AID 504634, 2011; in the data active = inhibition mostly above about 23%, no sharp cut-off; inactive = mostly below about 18%
OPRM1-OPRD1 inv: inverse agonists of MOR-DOR heterodimerization, primary screen, cell-based, luminescence. AID 504357, 2011. cell-based MOR-DOR heterodimer luminescence, inverse agonism. inhibition, % at 9.3 µM. actives 0.21% (n = 340,000). Mu-type opioid receptor (Homo sapiens) + Delta-type opioid receptor (Homo sapiens), …; in the data active = inhibition above about 22%, passing the limit was not always enough
Target sequence (P35372 whole entry, looked up): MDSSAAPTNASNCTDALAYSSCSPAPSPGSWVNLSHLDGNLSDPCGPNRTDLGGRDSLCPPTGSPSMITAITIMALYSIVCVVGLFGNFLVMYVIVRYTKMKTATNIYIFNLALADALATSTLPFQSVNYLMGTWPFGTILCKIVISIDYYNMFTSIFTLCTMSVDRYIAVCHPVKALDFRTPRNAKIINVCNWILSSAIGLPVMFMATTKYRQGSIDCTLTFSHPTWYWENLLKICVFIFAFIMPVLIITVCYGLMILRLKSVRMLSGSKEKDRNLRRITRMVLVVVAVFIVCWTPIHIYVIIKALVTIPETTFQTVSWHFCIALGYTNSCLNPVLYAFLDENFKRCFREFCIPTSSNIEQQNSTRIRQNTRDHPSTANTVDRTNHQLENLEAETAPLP
Target sequence (P41143 whole entry, looked up): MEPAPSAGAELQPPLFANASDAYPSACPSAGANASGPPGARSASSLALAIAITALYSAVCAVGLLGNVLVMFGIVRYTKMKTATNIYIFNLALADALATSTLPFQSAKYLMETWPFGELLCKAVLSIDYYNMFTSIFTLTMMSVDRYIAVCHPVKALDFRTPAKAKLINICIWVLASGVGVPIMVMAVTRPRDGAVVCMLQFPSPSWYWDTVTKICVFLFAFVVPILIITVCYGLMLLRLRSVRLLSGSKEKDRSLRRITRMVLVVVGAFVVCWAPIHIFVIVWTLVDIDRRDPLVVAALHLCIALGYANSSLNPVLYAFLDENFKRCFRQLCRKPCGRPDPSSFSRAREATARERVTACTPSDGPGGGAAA
MOR-DOR ag-1: agonists of OPRM1-OPRD1 heterodimerization, primary screen, cell-based, luminescence. Mu-type opioid receptor (Homo sapiens) + Delta-type opioid receptor (Homo sapiens), …. cells. activation, % at 9.3 µM. actives 0.3% (n = 340,000). AID 504326, 2011
beta cell repl: inducers of MIN6 beta-cell proliferation, primary screen, ATP luminescence, uHTS | actives 0.29% (n = 330,000) | proliferation, % at 10 µM | AID 2380, 2010 | MIN6 cells proliferation, ATPlite luminescence, 48 h; cells starved in 0.2% serum; 100% = growth in 10% serum;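 active = compounds whose signal lies at least 3.5 SD above the mean of all wells on their plate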
V-ATPase pHluor: regulators of yeast V-ATPase proton pumping, primary screen, pHLuorin cytosolic pH fluorescence; S. cerevisiae; response, % at 10 µM; actives 0.37% (n = 350,000); in the data active = response mostly above about 7.3%, no sharp cut-off; inactive = mostly below about 5.4%; note: actives read high
HTR5A ag: HTR5A agonists in luminescence cell assay, primary screen, counter-screen for OPRM1-OPRD1 heterodimer agonist project, full-deck HTS; 5-hydroxytryptamine receptor 5A (Homo sapiens), P47898; activation, % at 9.3 µM; actives 0.61% (n = 340,000); cell-based; AID 504692, 2011; in the data active = activation mostly above about 9.5%, no sharp cut-off; inactive = mostly below about 7.6%
MOR-DOR ag-2: OPRM1-OPRD1 heterodimerization promoters, counter-screen for HTR5A agonist project, cell-based, luminescence; activation, % at 9.3 µM; U2OS counter-screen cells, complementation luminescence, 3 h; actives 13% (n = 800); shares compounds with HTR5A ag
HTR5A ag confirm: HTR5A agonists, retest of hits, confirmation, cell-based, luminescence. HTR5A agonist cell assay. activation, % at 9.3 µM. actives 17% (n = 800). shares compounds with HTR5A ag; in the data active = activation above about 17%
Each line names hits and unclear results; the compound was inactive in the other large screens (follow-up assays come after a bar, where shown); ! = a repeat was not active. Cut-off read from the data, not from the text of the source, unless noted: active = activation above about 18%; inactive = the rest.

CCOC(=O)c1cc(CC)sc1NC(=O)CN1C(=O)C(=O)N(CC(C)C)C1=O	none
O=[N+]([O-])c1ccc(C(O)CN=Cc2ccc(O)cc2O)cc1 (stereo not drawn)	none
CN(C)C(=O)c1ccc(NC(=O)COc2cccc3c2OC(C)(C)C3)cc1	HTR5A ag 28 | MOR-DOR ag-2 inactive | HTR5A ag confirm 38
CC(C)c1cc(C(=O)OCC(=O)NC2CCS(=O)(=O)C2)c(O)c(C(C)C)c1 (stereo not drawn)	none (no result: HTR5A inv ag, OPRM1-OPRD1 inv, MOR-DOR ag-1, beta cell repl, HTR5A ag)
COc1ccc(C(CCN2CCCC(C)C2)c2c(OC)cc(OC)c3c(-c4ccccc4)cc(=O)oc23)cc1 (stereo not drawn)	HTR5A ag 23 | MOR-DOR ag-2 inactive | HTR5A ag confirm inactive
Cc1cc(NC(=O)C(C)SCC(=O)OCc2ccc([N+](=O)[O-])cc2)no1 (stereo not drawn)	none
S=c1[nH]c(-c2ccc(Br)cc2)cn1CCc1ccccc1	none
COc1ccc(NC(=S)N2CCN(C(=O)c3ccco3)CC2)cc1OC	none
O=C(CNC(=O)c1ccco1)Nc1ccc(Cl)cc1	HTR5A ag 21 | MOR-DOR ag-2 inactive | HTR5A ag confirm inactive
COc1ccc(-c2csc(NC(C)=O)n2)cc1OC	none
Cc1ccc(S(=O)(=O)Nc2cccc(C(=O)NCC(c3ccco3)N3CCCC3)c2)cc1F (stereo not drawn)	none
CCOC(=O)N1CCN(C(=O)c2cccc(S(=O)(=O)Nc3ccccc3Cl)c2)CC1	none
COC(=O)c1ccc(NC(=O)COc2cccc3c2OC(C)(C)C3)cc1	HTR5A ag 40 | MOR-DOR ag-2 inactive | HTR5A ag confirm 44
Cc1cc(C(F)F)nn1CC(=O)N1CCSCC1	HTR5A ag 16 | MOR-DOR ag-2 inactive | HTR5A ag confirm inactive
O=C(CNS(=O)(=O)c1c(Cl)cccc1Cl)OCc1csc(-c2ccccc2)n1	none
COc1ccc(OC)c(NC(=O)COC(=O)c2cc3c(s2)CCC3)c1	HTR5A ag 15 | MOR-DOR ag-2 inactive | HTR5A ag confirm inactive
NC(=O)C1=C(N=C2CCCCC2)CCCC1	HTR5A ag 18 (no result: beta cell repl) | MOR-DOR ag-2 inactive | HTR5A ag confirm inactive
CC(C)CCN1C(=O)c2ccc(C(=O)N3CCCCC3)cc2C1=O	none
CCOC(=O)N1CCN(C(=O)CCC(=O)N2CCOc3ccc(C)cc32)CC1	HTR5A ag 21 | MOR-DOR ag-2 inactive | HTR5A ag confirm inactive
N/C(=N\OC(=O)c1ccc(Cl)cc1[N+](=O)[O-])c1ccccn1	HTR5A ag 26 | MOR-DOR ag-2 inactive | HTR5A ag confirm inactive
CS(=O)(=O)N1CCCC(C(=O)NCc2ccc(F)cc2)C1 (stereo not drawn)	HTR5A ag 16 | MOR-DOR ag-2 inactive | HTR5A ag confirm inactive
Cc1nc(CSc2n[nH]c(=O)n2-c2cccc(F)c2)cs1	none
CCOC(=O)c1c(C)oc2c1c(C=NCCO)c(O)c1ccccc12	HTR5A ag 17 (no result: beta cell repl) | MOR-DOR ag-2 inactive | HTR5A ag confirm inactive
Cc1c(CCOC(=O)C2C3CC4CC(C3)CC2C4)sc[n+]1CC(=O)c1ccc(Br)cc1 (stereo not drawn)	HTR5A ag 18! | MOR-DOR ag-2 inactive | HTR5A ag confirm inactive
O=C(NCc1ccccc1)c1nccnc1CO	none
Cc1cccc(CNc2ncnc3ccc(-c4ccoc4)cc23)c1	none
Cc1ccc(N(C(=O)Cc2cccs2)C(C(=O)NC2CCCCC2)c2ccccn2)cc1C (stereo not drawn)	HTR5A ag 15 | MOR-DOR ag-2 30 | HTR5A ag confirm 19
CN(C(=O)c1cccc(NC(=O)Cc2ccc(NC(=O)C3CCN(C(=O)c4ccccc4)CC3)cc2)c1)C1CCC1	none (no result: beta cell repl)
Cc1ccc(S(=O)(=O)N2CCN(CC(=O)N/N=C/C=C/c3ccccc3)CC2)cc1	none
CCCOc1ccc(C(=O)NCC(c2cccs2)N(C)C)cc1OC (stereo not drawn)	none
CN(CC(=O)Nc1cccc(F)c1)C(=O)c1cc(S(=O)(=O)N2CCCCC2)ccc1N1CCOCC1	none
CCN(CC)CCN1C(=O)C(=O)/C(=C(/O)c2ccc(S(=O)(=O)N3CCOCC3)cc2)C1c1ccc(C(C)(C)C)cc1 (stereo not drawn)	none
Cc1onc(-c2ccccc2Cl)c1C(=O)NCCN1Cc2ccccc2C1=O	HTR5A ag 29 | MOR-DOR ag-2 inactive | HTR5A ag confirm inactive
C[C@@H]1CN([C@H](C)CO)S(=O)(=O)c2ccc(-c3ccc(C(=O)N(C)C)cc3)cc2O[C@H]1CN(C)C(=O)Cc1ccccn1	none (no result: HTR5A inv ag, OPRM1-OPRD1 inv, MOR-DOR ag-1, beta cell repl, HTR5A ag)
Cc1ccc(Cn2c(=N)n(CC(=O)c3ccccc3)c3ccccc32)cc1	HTR5A ag 21 | MOR-DOR ag-2 inactive | HTR5A ag confirm inactive
C=CCN1CCc2c(cc(O)c(O)c2Br)[C@@H](c2ccccc2)C1	HTR5A ag 57 | MOR-DOR ag-2 inactive | HTR5A ag confirm 59
Cc1ccc(S(=O)(=O)NCc2ccccc2)cc1C(=O)NCc1ccccn1	none
O=C(c1ccc2c(Cl)c3c(nc2c1)CCCC3)N1CCN(c2ccc(F)cc2)CC1	HTR5A ag 16 | MOR-DOR ag-2 inactive | HTR5A ag confirm inactive
Cc1cc(C)n2nc(C(=O)OCC(=O)Nc3ccc(C)c(S(=O)(=O)N(C)C)c3)nc2n1	none (no result: V-ATPase pHluor)
N/C(=N\OC(=O)c1ccc2ccccc2c1)c1ccccn1	HTR5A ag 16 | MOR-DOR ag-2 inactive | HTR5A ag confirm inactive
CCC(=NNC(=O)c1ccc2c(c1)nc(C)n2CC)c1cc(F)ccc1O	HTR5A ag 18 | MOR-DOR ag-2 inactive | HTR5A ag confirm inactive
NC(=O)c1ccccc1OCC(=O)c1ccc(Cl)cc1	none
OCC[C@@H]1C[C@@H](O)[C@H](O)[C@@]2(CCCCO2)O1	none
CC(=O)c1cccc(N2C(=O)Nc3ccccc3N2O)c1	none
COc1cc(/C=N/N=C2/C(=O)Nc3ccccc32)cc(OC)c1O	none
CC(=O)C1=C(C)NC(C)=C(C(C)=O)C1c1ccc(-c2ccccc2Cl)o1	HTR5A ag 23 (no result: beta cell repl) | MOR-DOR ag-2 inactive | HTR5A ag confirm inactive
O=Cc1ccc(OC(=O)CCCCC(=O)Oc2ccc(C=O)cc2)cc1	none
CNC(=O)CCCCC(=O)N/N=C/c1ccc(Cl)cc1Cl	HTR5A ag 15 | MOR-DOR ag-2 31 | HTR5A ag confirm inactive
COc1ccccc1C(CNC(=O)c1cccc(NS(=O)(=O)c2ccc(C)c(F)c2)c1)N1CCCC1 (stereo not drawn)	HTR5A ag 44 | MOR-DOR ag-2 inactive | HTR5A ag confirm 41
Cn1c(NNC(=O)c2ccccc2F)cc(=O)n(C)c1=O	none

High-throughput results as filed in PubChem.
